# From PubChem BioAssay (EPA / NIEHS)
# “And” between values parts separate entries of the source, which are not always exact repeats. Equal values may be shown once. Records with an inconclusive call do not appear. Some compounds were tested as several samples or in several runs, with calls that do not always agree. The source made the active and inactive calls. The calls were made as follows, unless noted: active = hit-call score of the fitted dose curve at least 0.9, where 1 is the maximum; inactive = score below 0.9.
# System: IYD (gene 389434)
# Experiment: CCTE_GLTED_hIYD: CCTE's human Iodotyrosine Deiodinase (xIYD) Inhibition Assay, Great Lakes Toxicology and Ecology Division (GLTED) Lab (AID 2284317; active = hit-call score of the fitted dose curve at least 0.9, where 1 is the maximum;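 also: cell-free human IYD enzyme made in baculovirus insect cells; iodide freed from monoiodotyrosine measured by cerium arsenite color change at 420 nm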)
# Settings: not given
# How it was run: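 Cell-free; baculovirus/insect-cell hIYD + MIT substrate + chemical, 3 h. Dowex column cleanup, then Ce4+/As3+ Sandell-Kolthoff read at A420 nm. Triplicate plates; normalized to 3-nitro-L-tyrosine (positive) and DMSO/NaOH (solvent).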
SMILES,AC50,outcome
O=C(Nc1ccc(Br)cc1)c1cc(Br)cc(Br)c1O,118 µM (active) and 100 µM (active),inactive
CCCCCCCCCCCCc1cccc(S(=O)(=O)O)c1,89.9 µM (active),–
Oc1cc(Cl)c(Cl)cc1Cl,–,inactive
O=C(CCl)Nc1ccccc1,–,inactive
CCCCCCCCCCCCOS(=O)(=O)O,62.8 µM (active) and 56.8 µM (active),–
Nc1ccc(N)cc1,–,inactive
O=S1(=O)OC(c2cc(Br)c(O)c(Br)c2)(c2cc(Br)c(O)c(Br)c2)c2ccccc21,117 µM (active),–

# System: not listed separately
# Experiment: CCTE_Mundy_HCI_iCellGluta_NOG_NeuriteLength: CCTE's Neurite Outgrowth Assay in iCellGluta cells for Neurite Length, Mundy Lab (AID 2284318; active = hit-call score of the fitted dose curve at least 0.9, where 1 is the maximum)
# Settings: not given
# How it was run: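 Automated high-content imaging of betaIII-tubulin (Alexa Fluor-488) and Hoechst-stained cells gave neurite length, normalized to the DMSO baseline.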
SMILES,AC50,outcome
CCOCn1c(-c2ccc(Cl)cc2)c(C#N)c(Br)c1C(F)(F)F,14.1 µM (active),–
OC(Cc1ccccc1Cl)(Cn1[nH]cnc1=S)C1(Cl)CC1 (stereo unspecified),–,inactive
Cc1cc(C(F)(C(F)(F)F)C(F)(F)F)ccc1NC(=O)c1cccc(I)c1C(=O)NC(C)(C)CS(C)(=O)=O,–,inactive
Cc1ccccc1OP(=O)(Oc1ccccc1C)Oc1ccccc1C,8.67 µM (active),–
CC1(C)[C@H](C(=O)O[C@H](C#N)c2cccc(Oc3ccccc3)c2)[C@@H]1/C=C(\Cl)C(F)(F)F,–,inactive
CS(=O)(=O)c1ccc(C(=O)C2C(=O)CCCC2=O)c(Cl)c1COCC(F)(F)F,25 µM (active),–
CC(C)[C@@H](Nc1ccc(C(F)(F)F)cc1Cl)C(=O)OC(C#N)c1cccc(Oc2ccccc2)c1 (stereo partly specified),–,inactive

# System: not listed separately
# Experiment: CCTE_Deisenroth_5AR_NBTE_donor: CCTE's 5alpha-reductase NanoBRET Target Engagement Assay […], Deisenroth Lab (AID 2284319)
# Settings: actives raise or lower the signal
# How it was run: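 HEK293T cells transiently expressing SRD5A2-NanoLuc, exposed 5 h to chemicals (8 points, 10 nM - 29.9 uM), with testosterone tracer for the final 2 h. Donor luminescence at 460 nm read after Nano-Glo substrate plus extracellular NanoLuc inhibitor; bidirectional fit versus DMSO.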
SMILES,outcome,AC50
CC(=Cc1ccccc1)[N+](=O)[O-],inactive,–
N#CCCC(Br)(C#N)CBr (stereo unspecified),–,62.1 µM (active)
O=c1[nH]c(=O)n(Cl)c(=O)n1Cl,inactive,–
CCC[CH2][Sn]([Cl])([Cl])[CH2]CCC,–,4.46 µM (active)
CCOP(=S)(OCC)O/N=C(\C#N)c1ccccc1,inactive,–
O=c1nc(O)n(Cl)c(=O)n1Cl,inactive,–
O=S1(=O)OC(c2cc(Br)c(O)c(Br)c2)(c2cc(Br)c(O)c(Br)c2)c2ccccc21,inactive,–
O=[N+]([O-])c1ccccc1O,inactive,–

# System: not listed separately
# Experiment: CCTE_Deisenroth_5AR_NBTE_acceptor: CCTE's 5alpha-reductase NanoBRET Target Engagement Assay - Autofluorescence Screen, Deisenroth Lab (AID 2284321);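 also: compound fluorescence in the acceptor channel under 460 nm excitation flags autofluorescence artifacts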
# Settings: actives raise or lower the signal
# How it was run: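 HEK293T cell-based NanoBRET assay read 5 h after dosing; this acceptor channel serves as an autofluorescence artifact screen. Chemicals at nominal 100 uM were scanned in three independent runs (n=3), excitation 460 nm. Fitting was bidirectional versus DMSO baseline.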
SMILES,outcome,AC50
CC(=Cc1ccccc1)[N+](=O)[O-],inactive,–
N#CCCC(Br)(C#N)CBr (stereo unspecified),–,54.4 µM (active)
O=c1[nH]c(=O)n(Cl)c(=O)n1Cl,inactive,–
CCC[CH2][Sn]([Cl])([Cl])[CH2]CCC,–,5.59 µM (active)
CCOP(=S)(OCC)O/N=C(\C#N)c1ccccc1,inactive,–
O=c1nc(O)n(Cl)c(=O)n1Cl,inactive,–
O=S1(=O)OC(c2cc(Br)c(O)c(Br)c2)(c2cc(Br)c(O)c(Br)c2)c2ccccc21,inactive,–
O=[N+]([O-])c1ccccc1O,inactive,–

# System: SRD5A2 (gene 6716)
# Experiment: CCTE_Deisenroth_5AR_NBTE_ratio: CCTE's 5alpha-reductase NanoBRET Target Engagement Assay - Ratio, Deisenroth Lab (AID 2284322)
# Settings: actives raise or lower the signal
# How it was run: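 SRD5A2-NanoLuc HEK293T; cmpd 10 nM-29.9 uM, 3 h preinc + testosterone tracer 2 h; NanoBRET ratio 650/460; bidirectional fit vs DMSO.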
SMILES,outcome,AC50
CC(=Cc1ccccc1)[N+](=O)[O-],inactive,–
N#CCCC(Br)(C#N)CBr (stereo unspecified),–,69.9 µM (active)
O=c1[nH]c(=O)n(Cl)c(=O)n1Cl,inactive,–
CCC[CH2][Sn]([Cl])([Cl])[CH2]CCC,–,13 µM (active)
CCOP(=S)(OCC)O/N=C(\C#N)c1ccccc1,–,20.1 µM (active)
O=c1nc(O)n(Cl)c(=O)n1Cl,inactive,–
O=S1(=O)OC(c2cc(Br)c(O)c(Br)c2)(c2cc(Br)c(O)c(Br)c2)c2ccccc21,–,4.66 µM (active)
O=[N+]([O-])c1ccccc1O,–,50 µM (active)

# System: not listed separately
# Experiment: IUF_NPC1_cytotoxicity_72hr: Cytotoxicity Assessment at 72 hours in the Leibniz Research Institute for Environmental Medicine (IUF) Neural Progenitor Cell Proliferation Assay (NPC1) (AID 2284332; active = hit-call score of the fitted dose curve at least 0.9, where 1 is the maximum;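 also: rising LDH signal means more cytotoxicity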)
# Settings: not given
# How it was run: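 LDH in supernatant, resazurin→resorufin fluorescence (RFU), 72 h exposure, no re-dosing. Cells: primary hNPC spheres, one per well, EGF+FGF medium, 37C/5% CO2, pH 7.2-7.6. Fit: positive direction vs baseline and dynamic range.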
SMILES,AC50,outcome
CCOCn1c(-c2ccc(Cl)cc2)c(C#N)c(Br)c1C(F)(F)F,50.4 µM (active),–
CNC(=O)CSP(=O)(OC)OC,–,inactive
OC(Cc1ccccc1Cl)(Cn1[nH]cnc1=S)C1(Cl)CC1 (stereo unspecified),–,inactive
Cc1cc(C(F)(C(F)(F)F)C(F)(F)F)ccc1NC(=O)c1cccc(I)c1C(=O)NC(C)(C)CS(C)(=O)=O,–,inactive
CC1(C)[C@H](C(=O)O[C@H](C#N)c2cccc(Oc3ccccc3)c2)[C@@H]1/C=C(\Cl)C(F)(F)F,–,inactive
O=S1OC[C@@H]2[C@H](CO1)[C@]1(Cl)C(Cl)=C(Cl)[C@@]2(Cl)C1(Cl)Cl (stereo partly specified),–,inactive
CS(=O)(=O)c1ccc(C(=O)C2C(=O)CCCC2=O)c(Cl)c1COCC(F)(F)F,–,inactive
